From PubChem BioAssay
In the library only some 2.3% were active in any assay of this set; here they are far more common.
PLC-beta3 inh – blocks human PLC-beta3 enzyme activity | Q01970 | Purified PLC-beta3, fluorogenic substrate, fluorescence | inhibition, % at 12.2 µM | hit rate 0.18% among 370,000; in the data active = inhibition above about 11%
MBD2 DNA inh – MBD2-methylated oligo binding inhibition; TR-FRET, MBD2 binding to methylated oligonucleotide; Q9UBB5; hit rate 0.31% among 370,000; inhibition, % at 4.4 µM; AID 686964; in the data active = inhibition above about 13%
UHRF1 binding – human UHRF1 methylated DNA binding inhibitors | hit rate 0.75% among 370,000 | inhibition, % at 4.4 µM | UHRF1 binding to methylated oligo, TR-FRET | Q96T88; in the data active = inhibition above about 21%;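 also: UHRF1 SRA domain binding a hemimethylated CpG hairpin DNA probe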
LEDGF integ inh – blocks HIV-1 LEDGF/p75-dependent DNA integration; TR-FRET IN-LEDGF/p75 DNA integration, Eu/Cy5; inhibition, % at 3.7 µM; hit rate 0.64% among 370,000; AID 743269;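 active = inhibition above the screen-wide mean plus 3 SD, cut at about 13% in these data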;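 also: signal is the Cy5 over europium emission ratio at 671 and 618 nm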
PLC-gamma1 inh – inhibitors of human phospholipase C gamma1; P19174; purified PLC-gamma1, fluorogenic substrate, fluorescence; inhibition, % at 12.2 µM; hit rate 0.84% among 370,000; AID 720700
Target sequence (P19174 whole entry, looked up): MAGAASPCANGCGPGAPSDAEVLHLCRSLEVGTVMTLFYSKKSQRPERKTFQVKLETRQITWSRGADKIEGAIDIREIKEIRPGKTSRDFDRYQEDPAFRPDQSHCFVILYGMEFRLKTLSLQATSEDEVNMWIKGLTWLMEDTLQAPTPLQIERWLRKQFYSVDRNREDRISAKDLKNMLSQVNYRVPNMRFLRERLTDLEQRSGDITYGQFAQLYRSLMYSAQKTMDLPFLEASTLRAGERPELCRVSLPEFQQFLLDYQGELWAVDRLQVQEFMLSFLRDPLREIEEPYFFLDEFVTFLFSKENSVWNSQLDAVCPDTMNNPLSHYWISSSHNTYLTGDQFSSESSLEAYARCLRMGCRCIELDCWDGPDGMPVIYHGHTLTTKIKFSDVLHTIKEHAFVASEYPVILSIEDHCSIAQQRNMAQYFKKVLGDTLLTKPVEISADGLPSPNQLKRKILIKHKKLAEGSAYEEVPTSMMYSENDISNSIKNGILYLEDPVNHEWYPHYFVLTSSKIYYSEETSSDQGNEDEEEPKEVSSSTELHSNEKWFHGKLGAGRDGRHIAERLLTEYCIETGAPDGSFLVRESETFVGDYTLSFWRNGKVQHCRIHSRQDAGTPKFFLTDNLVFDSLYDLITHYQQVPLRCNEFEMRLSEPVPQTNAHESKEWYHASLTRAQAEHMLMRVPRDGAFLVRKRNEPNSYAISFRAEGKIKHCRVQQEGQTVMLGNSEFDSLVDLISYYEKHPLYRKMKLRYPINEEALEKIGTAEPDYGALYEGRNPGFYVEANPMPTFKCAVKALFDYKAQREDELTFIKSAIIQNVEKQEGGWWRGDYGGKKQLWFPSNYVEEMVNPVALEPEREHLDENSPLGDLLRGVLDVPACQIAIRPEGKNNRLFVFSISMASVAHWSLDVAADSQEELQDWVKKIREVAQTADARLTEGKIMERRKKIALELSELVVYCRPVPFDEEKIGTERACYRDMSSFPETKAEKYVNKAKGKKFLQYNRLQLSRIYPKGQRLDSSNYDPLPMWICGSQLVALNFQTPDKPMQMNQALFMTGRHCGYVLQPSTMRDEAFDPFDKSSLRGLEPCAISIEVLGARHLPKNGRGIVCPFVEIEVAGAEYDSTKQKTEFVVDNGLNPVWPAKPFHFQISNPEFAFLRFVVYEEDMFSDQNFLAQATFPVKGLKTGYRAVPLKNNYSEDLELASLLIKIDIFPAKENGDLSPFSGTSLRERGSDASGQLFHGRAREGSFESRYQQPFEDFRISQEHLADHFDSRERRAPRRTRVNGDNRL
PLCgamma1 ctr – counter-screen for PLC-beta3 inhibitors: inhibitors of human PLC-gamma1 | shares compounds with PLC-gamma1 inh | purified PLC-gamma1, fluorogenic substrate, fluorescence | inhibition, % at 12.3 µM | hit rate 3.1% among 3,300 | AID 743258
PLCb3 confirm – human PLC-beta3 inhibition, confirmation; shares compounds with PLC-gamma1 inh; purified PLC-beta3, fluorogenic substrate fluorescence; inhibition, % at 12.3 µM; hit rate 1% among 3,300; in the data active = inhibition above about 11%
Numbers stand for hits. Rule as the data show it, unless noted: active = inhibition above about 9.5%; inactive = the rest.

What do the screens show for `Cc1ccccc1Cn1cc(CN2[C@H](CC(C)C)COc3cc(Br)ccc3S2(=O)=O)nn1`?
PLC-beta3 inh: inactive; MBD2 DNA inh: inactive; UHRF1 binding: inactive; LEDGF integ inh: inactive; PLC-gamma1 inh: inactive

How did CN(c1ccccc1)S(=O)(=O)c1ccc(NC(=S)NC(=O)C2CC2)cc1 do in these assays?
PLC-beta3 inh: inactive; MBD2 DNA inh: inactive; UHRF1 binding: inactive; LEDGF integ inh: inactive; PLC-gamma1 inh: 10; PLCgamma1 ctr: inactive; PLCb3 confirm: inactive

How did COc1ccccc1CN(C)C(=O)C1CCCN(c2nc3ccccc3o2)C1 (centres undefined) do in these assays?
PLC-beta3 inh: inactive; MBD2 DNA inh: inactive; UHRF1 binding: inactive; LEDGF integ inh: inactive; PLC-gamma1 inh: inactive

Results for CCOc1ccccc1NC(=O)COC(=O)C1CCC1 ?
PLC-beta3 inh: inactive; MBD2 DNA inh: inactive; UHRF1 binding: inactive; LEDGF integ inh: inactive; PLC-gamma1 inh: inactive

How did CCCCNc1c(-c2cccc(-c3cc(C(C)=O)cs3)c2)nc2ccc(C)cn12 do in these assays?
PLC-beta3 inh: inactive; MBD2 DNA inh: inactive; UHRF1 binding: inactive; LEDGF integ inh: inactive; PLC-gamma1 inh: 9.7; PLCgamma1 ctr: inactive; PLCb3 confirm: inactive

How did O=C(COC(=O)c1ccccc1C(=O)OCC(=O)NCCc1c[nH]c2ccccc12)NCCc1c[nH]c2ccccc12 do in these assays?
PLC-beta3 inh: inactive; MBD2 DNA inh: inactive; UHRF1 binding: inactive; LEDGF integ inh: inactive; PLC-gamma1 inh: 9.9; PLCgamma1 ctr: 9.6; PLCb3 confirm: inactive

How did O=C(c1cccc([N+](=O)[O-])c1)N1CCN(c2ccc(Cl)cc2)CC1 do in these assays?
PLC-beta3 inh: inactive; MBD2 DNA inh: inactive; UHRF1 binding: inactive; LEDGF integ inh: inactive; PLC-gamma1 inh: 11; PLCgamma1 ctr: inactive; PLCb3 confirm: inactive

Results for c1ccc(-c2nnc3n2N=C(c2ccc4ccccc4c2)CS3)nc1 ?
PLC-beta3 inh: inactive; MBD2 DNA inh: inactive; UHRF1 binding: inactive; LEDGF integ inh: inactive; PLC-gamma1 inh: inactive

How did CC(C)NC(=S)N/N=C/c1cccs1 do in these assays?
PLC-beta3 inh: inactive; MBD2 DNA inh: inactive; UHRF1 binding: inactive; LEDGF integ inh: inactive; PLC-gamma1 inh: 11; PLCgamma1 ctr: inactive; PLCb3 confirm: inactive

What do the screens show for `O=C(Cc1ccc(-n2cccc2)cc1)N1CCc2ccccc21`?
PLC-beta3 inh: inactive; MBD2 DNA inh: inactive; UHRF1 binding: inactive; LEDGF integ inh: inactive; PLC-gamma1 inh: 9.9; PLCgamma1 ctr: inactive; PLCb3 confirm: inactive

What do the screens show for `CCOC(=O)C1CCCN(C(=O)c2cccc(S(=O)(=O)N(Cc3ccccc3)c3ccccc3OC)c2)C1` (centres undefined)?
PLC-beta3 inh: inactive; MBD2 DNA inh: inactive; UHRF1 binding: inactive; LEDGF integ inh: inactive; PLC-gamma1 inh: 9.7; PLCgamma1 ctr: inactive; PLCb3 confirm: inactive

How did Cc1ccc(CNC(=O)Cc2nc3nc(C)cc(C)n3n2)cc1 do in these assays?
PLC-beta3 inh: inactive; MBD2 DNA inh: inactive; UHRF1 binding: inactive; LEDGF integ inh: inactive; PLC-gamma1 inh: inactive

What do the screens show for `O=C(O)c1ccc2c(c1)C1C=CCC1C(c1ccncc1)N2` (centres undefined)?
PLC-beta3 inh: inactive; MBD2 DNA inh: inactive; UHRF1 binding: inactive; LEDGF integ inh: inactive; PLC-gamma1 inh: inactive

Results for CCCC1CCC2(CC1)CCC2OC(=O)Nc1cccc(C(F)(F)F)c1 (centres undefined) ?
PLC-beta3 inh: inactive; MBD2 DNA inh: inactive; UHRF1 binding: inactive; LEDGF integ inh: inactive; PLC-gamma1 inh: inactive

Results for COc1ccc(C(=O)Nc2ccccc2C(=O)N2CCOCC2)cc1OC ?
PLC-beta3 inh: inactive; MBD2 DNA inh: inactive; UHRF1 binding: inactive; LEDGF integ inh: inactive; PLC-gamma1 inh: 9.8; PLCgamma1 ctr: inactive; PLCb3 confirm: inactive

What do the screens show for `CCOC(=O)c1ccccc1NC(=O)CSc1ncc(C(=O)OCC)c(N)n1`?
PLC-beta3 inh: inactive; MBD2 DNA inh: inactive; UHRF1 binding: inactive; LEDGF integ inh: inactive; PLC-gamma1 inh: inactive

How did C[C@@H]1CN([C@H](C)CO)C(=O)CCCn2cc(nn2)CO[C@H]1CN(C)C(=O)c1ccncc1 do in these assays?
PLC-beta3 inh: inactive; MBD2 DNA inh: inactive; UHRF1 binding: inactive; LEDGF integ inh: inactive; PLC-gamma1 inh: inactive

How did CCn1c(COc2ccccc2C)nnc1SCC(=O)N1CCC(C)CC1 do in these assays?
PLC-beta3 inh: inactive; MBD2 DNA inh: inactive; UHRF1 binding: inactive; LEDGF integ inh: inactive; PLC-gamma1 inh: inactive

What do the screens show for `Cc1ccc(-n2c(Cc3cccs3)nnc2SCC(=O)Nc2cccc3ccccc23)cc1`?
PLC-beta3 inh: inactive; MBD2 DNA inh: inactive; UHRF1 binding: inactive; LEDGF integ inh: inactive; PLC-gamma1 inh: 13; PLCgamma1 ctr: inactive; PLCb3 confirm: inactive

What do the screens show for `COc1cc(/C=N/n2nnnc2N)ccc1OCc1c(C)no[n+]1[O-]`?
PLC-beta3 inh: inactive; MBD2 DNA inh: inactive; UHRF1 binding: inactive; LEDGF integ inh: inactive; PLC-gamma1 inh: inactive

How did CCOC(=O)Cc1nc(N2CCN(Cc3cccc4c3OCO4)CC2)c2c(C)c(C(=O)OCC)sc2n1 do in these assays?
PLC-beta3 inh: inactive; MBD2 DNA inh: inactive; UHRF1 binding: inactive; LEDGF integ inh: inactive; PLC-gamma1 inh: inactive

How did CCCCNC(=O)Cn1cnc2sc(C)c(S(=O)(=O)N3CCN(c4ccccc4OC)CC3)c2c1=O do in these assays?
PLC-beta3 inh: inactive; MBD2 DNA inh: inactive; UHRF1 binding: inactive; LEDGF integ inh: inactive; PLC-gamma1 inh: inactive

Results for CCOCC(=O)OCC(=O)NC12CC3CC(CC(C3)C1)C2 ?
PLC-beta3 inh: inactive; MBD2 DNA inh: inactive; UHRF1 binding: inactive; LEDGF integ inh: inactive; PLC-gamma1 inh: inactive

What do the screens show for `CC(=O)Nc1ccc(CNc2nc(NC(C)C)nc3ccsc23)cc1`?
PLC-beta3 inh: inactive; MBD2 DNA inh: inactive; UHRF1 binding: inactive; LEDGF integ inh: inactive; PLC-gamma1 inh: 11; PLCgamma1 ctr: inactive; PLCb3 confirm: inactive

How did O=C(O)C1CCCCC1C(=O)Nc1cc(C(F)(F)F)ccc1Cl (centres undefined) do in these assays?
PLC-beta3 inh: inactive; MBD2 DNA inh: inactive; UHRF1 binding: inactive; LEDGF integ inh: inactive; PLC-gamma1 inh: 10.0; PLCgamma1 ctr: inactive; PLCb3 confirm: inactive

Results for CN(Cc1ccccc1F)C(=O)CCCNC(=O)c1ccc(Cl)cc1 ?
PLC-beta3 inh: inactive; MBD2 DNA inh: inactive; UHRF1 binding: inactive; LEDGF integ inh: inactive; PLC-gamma1 inh: 11; PLCgamma1 ctr: inactive; PLCb3 confirm: inactive

Results for O=C(NCc1ccccc1)c1onc(CSc2ccc(F)c(F)c2)c1C(=O)NCc1ccccc1 ?
PLC-beta3 inh: 11; MBD2 DNA inh: inactive; UHRF1 binding: inactive; LEDGF integ inh: inactive; PLC-gamma1 inh: inactive; PLCgamma1 ctr: inactive; PLCb3 confirm: inactive

Results for CCOC(=O)C1C(=O)OC(C)(C)C1C(C)C(=O)c1ccc(C)cc1C (centres undefined) ?
PLC-beta3 inh: inactive; MBD2 DNA inh: inactive; UHRF1 binding: inactive; LEDGF integ inh: inactive; PLC-gamma1 inh: inactive

Results for O=C(NN1C(=O)NC2(CCCCC2)C1=O)c1ccc(Cl)c(Cl)c1 ?
PLC-beta3 inh: inactive; MBD2 DNA inh: inactive; UHRF1 binding: inactive; LEDGF integ inh: inactive; PLC-gamma1 inh: 12; PLCgamma1 ctr: inactive; PLCb3 confirm: inactive
